Publication PMC7862700, “An all-to-all approach to the identification of sequence-specific readers for epigenetic DNA modifications on cytosine”

Experiments:
Assay in all cases: DAPPL (digital affinity profiling via proximity ligation, sequencing); 10 mM Tris-HCl pH 7.5, 50 mM NaCl, 1 mM DTT, 4% glycerol, room temperature, 30 min; GST-TFs on glutathione beads, 16-mer random dsDNA library, 0.1% formaldehyde crosslink after washing; high values mean tight binding
Settings in all cases: protein: recombinant; tags: N-terminal GST; dsDNA, one strand shown
[1] = target: T1, FLI1 (Homo sapiens, UniProt Q01543 1-452)
T1 sequence: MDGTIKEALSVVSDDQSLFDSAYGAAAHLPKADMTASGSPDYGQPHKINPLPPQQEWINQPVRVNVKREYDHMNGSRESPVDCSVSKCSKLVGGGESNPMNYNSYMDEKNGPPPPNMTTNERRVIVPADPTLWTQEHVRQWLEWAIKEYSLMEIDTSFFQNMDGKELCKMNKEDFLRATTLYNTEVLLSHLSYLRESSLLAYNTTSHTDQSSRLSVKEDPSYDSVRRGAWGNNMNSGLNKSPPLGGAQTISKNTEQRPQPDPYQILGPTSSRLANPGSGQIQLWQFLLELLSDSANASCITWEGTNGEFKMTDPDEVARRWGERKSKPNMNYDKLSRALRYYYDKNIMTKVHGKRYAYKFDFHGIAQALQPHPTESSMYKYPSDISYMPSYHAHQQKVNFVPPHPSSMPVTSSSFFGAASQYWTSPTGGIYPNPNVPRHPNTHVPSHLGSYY
In short: (§1)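 Binding signal is defined as a hexamer's read frequency for one factor over its frequency for the tag-only sample. To obtain reads, GST-fused human transcription factors were expressed in yeast, captured on glutathione beads, barcoded with DNA and pooled with that sample. Pools met 200 nmole of a 16-mer random double-stranded DNA library in Tris/NaCl/DTT/glycerol buffer for 30 min at room temperature before washing, 0.1% formaldehyde crosslinking, proximity ligation (BsaI/T4 ligase, 1 h, 37 °C), PCR and Illumina NextSeq500 sequencing.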

[2] = target: T2, ELK1 (Homo sapiens, UniProt P19419 1-428)
T2 sequence: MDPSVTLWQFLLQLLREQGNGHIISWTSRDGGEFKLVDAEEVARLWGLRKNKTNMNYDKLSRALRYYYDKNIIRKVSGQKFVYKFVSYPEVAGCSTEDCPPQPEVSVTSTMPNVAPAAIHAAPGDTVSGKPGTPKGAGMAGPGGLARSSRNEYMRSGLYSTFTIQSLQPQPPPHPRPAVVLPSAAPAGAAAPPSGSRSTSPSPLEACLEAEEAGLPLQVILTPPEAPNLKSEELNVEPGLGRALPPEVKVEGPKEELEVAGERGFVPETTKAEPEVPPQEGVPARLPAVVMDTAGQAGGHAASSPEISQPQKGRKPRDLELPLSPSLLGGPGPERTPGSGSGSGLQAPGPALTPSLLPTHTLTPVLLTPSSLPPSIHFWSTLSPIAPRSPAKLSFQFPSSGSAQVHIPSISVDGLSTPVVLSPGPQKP
In short: as §1

[3] = target: T3, GABPA (Homo sapiens, UniProt Q06546 1-454)
T3 sequence: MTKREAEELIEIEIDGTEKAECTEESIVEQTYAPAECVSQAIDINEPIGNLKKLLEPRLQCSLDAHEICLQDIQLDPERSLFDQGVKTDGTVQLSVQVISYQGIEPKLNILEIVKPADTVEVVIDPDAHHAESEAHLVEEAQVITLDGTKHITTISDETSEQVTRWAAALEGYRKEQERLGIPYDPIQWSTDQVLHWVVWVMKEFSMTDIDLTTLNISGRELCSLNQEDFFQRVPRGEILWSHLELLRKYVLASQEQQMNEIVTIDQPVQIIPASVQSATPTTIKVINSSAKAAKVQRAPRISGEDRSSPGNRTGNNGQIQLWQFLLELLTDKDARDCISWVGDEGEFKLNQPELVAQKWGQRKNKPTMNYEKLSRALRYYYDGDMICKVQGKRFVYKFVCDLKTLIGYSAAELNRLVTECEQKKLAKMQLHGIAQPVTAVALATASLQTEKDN
In short: as §1

[4] = target: T4, ERG (Homo sapiens, UniProt P11308 1-479)
T4 sequence: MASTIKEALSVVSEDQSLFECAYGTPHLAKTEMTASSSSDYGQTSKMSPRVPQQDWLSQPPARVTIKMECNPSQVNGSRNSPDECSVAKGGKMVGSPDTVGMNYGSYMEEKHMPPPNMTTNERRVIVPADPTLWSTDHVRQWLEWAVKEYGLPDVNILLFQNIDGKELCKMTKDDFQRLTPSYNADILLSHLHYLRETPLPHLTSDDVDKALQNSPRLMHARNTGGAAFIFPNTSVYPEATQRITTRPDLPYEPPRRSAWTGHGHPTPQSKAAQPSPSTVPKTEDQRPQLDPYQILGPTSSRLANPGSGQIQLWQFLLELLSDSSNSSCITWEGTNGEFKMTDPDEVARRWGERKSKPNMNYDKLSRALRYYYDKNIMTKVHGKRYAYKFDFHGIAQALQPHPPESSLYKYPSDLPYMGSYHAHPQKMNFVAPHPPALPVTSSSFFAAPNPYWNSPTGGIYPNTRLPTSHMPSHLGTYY
In short: as §1

[5] = target: ELF1 (Homo sapiens, UniProt P32519 1-619)
ELF1, sequence (P32519 whole entry): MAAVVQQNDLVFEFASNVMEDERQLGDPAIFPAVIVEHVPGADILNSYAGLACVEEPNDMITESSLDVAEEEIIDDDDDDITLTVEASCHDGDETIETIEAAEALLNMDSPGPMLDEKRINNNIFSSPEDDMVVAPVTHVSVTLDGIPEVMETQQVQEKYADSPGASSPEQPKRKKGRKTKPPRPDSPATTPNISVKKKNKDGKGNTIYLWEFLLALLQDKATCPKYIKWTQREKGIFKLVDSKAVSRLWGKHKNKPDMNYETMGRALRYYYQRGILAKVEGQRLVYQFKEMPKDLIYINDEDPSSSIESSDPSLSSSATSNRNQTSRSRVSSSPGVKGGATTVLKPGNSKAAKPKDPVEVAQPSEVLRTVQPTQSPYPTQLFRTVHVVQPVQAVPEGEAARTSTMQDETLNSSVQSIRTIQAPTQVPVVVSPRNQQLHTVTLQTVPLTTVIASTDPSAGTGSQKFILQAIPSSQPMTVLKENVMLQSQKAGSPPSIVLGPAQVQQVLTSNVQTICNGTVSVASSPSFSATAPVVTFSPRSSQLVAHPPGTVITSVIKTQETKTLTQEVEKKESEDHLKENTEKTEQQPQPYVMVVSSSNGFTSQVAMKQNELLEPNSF
In short: as §1

[6] = target: T5, EHF (Homo sapiens, UniProt Q9NZC4 1-300)
T5 sequence: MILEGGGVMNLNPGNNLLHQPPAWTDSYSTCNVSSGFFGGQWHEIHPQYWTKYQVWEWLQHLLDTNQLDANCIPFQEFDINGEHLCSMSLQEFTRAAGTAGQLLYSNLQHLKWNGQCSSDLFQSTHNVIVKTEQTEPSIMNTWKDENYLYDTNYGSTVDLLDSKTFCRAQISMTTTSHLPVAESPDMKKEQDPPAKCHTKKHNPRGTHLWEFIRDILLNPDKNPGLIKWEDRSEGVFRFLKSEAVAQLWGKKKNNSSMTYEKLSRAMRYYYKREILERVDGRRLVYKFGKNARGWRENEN
In short: as §1

[7] = target: SPI1 (Homo sapiens, UniProt P17947 1-270)
In short: as §1

[8] = target: SPIB (Homo sapiens, UniProt Q01892 1-262)
SPIB, sequence (Q01892 whole entry): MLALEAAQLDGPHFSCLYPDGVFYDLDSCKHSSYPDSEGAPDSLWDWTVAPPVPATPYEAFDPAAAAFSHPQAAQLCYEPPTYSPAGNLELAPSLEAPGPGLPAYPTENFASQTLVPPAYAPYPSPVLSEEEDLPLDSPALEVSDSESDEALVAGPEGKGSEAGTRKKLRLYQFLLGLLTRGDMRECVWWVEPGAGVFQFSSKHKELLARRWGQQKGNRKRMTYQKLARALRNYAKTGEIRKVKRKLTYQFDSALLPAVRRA
In short: as §1

[9] = target: T6, ELK3 (Homo sapiens, UniProt P41970 1-407)
T6 sequence: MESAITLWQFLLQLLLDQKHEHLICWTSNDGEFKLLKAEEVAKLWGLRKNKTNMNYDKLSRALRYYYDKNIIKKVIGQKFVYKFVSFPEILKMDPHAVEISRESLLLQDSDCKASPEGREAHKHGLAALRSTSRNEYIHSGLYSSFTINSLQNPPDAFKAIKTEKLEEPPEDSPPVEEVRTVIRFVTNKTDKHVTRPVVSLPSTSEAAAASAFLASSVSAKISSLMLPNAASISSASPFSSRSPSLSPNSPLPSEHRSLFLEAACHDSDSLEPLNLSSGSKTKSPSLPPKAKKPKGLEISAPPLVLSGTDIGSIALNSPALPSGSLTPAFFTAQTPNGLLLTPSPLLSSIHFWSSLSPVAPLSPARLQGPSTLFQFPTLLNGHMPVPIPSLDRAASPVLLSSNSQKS
In short: as §1

**Q.** Which binding signal [1] does the source give for AAATGT here?
**A.** 1.24 fold enrichment (6-mer frequency, TF over GST control)

**Q.** And the binding signal [2]?
**A.** 1.19 fold enrichment (6-mer frequency, TF over GST control)

**Q.** And the binding signal [3]?
**A.** 1.25 fold enrichment (6-mer frequency, TF over GST control)

**Q.** And the binding signal [4]?
**A.** 1.31 fold enrichment (6-mer frequency, TF over GST control)

**Q.** What about the binding signal [5] of the same sequence?
**A.** 1.38 fold enrichment (6-mer frequency, TF over GST control)

**Q.** And the binding signal [6]?
**A.** 1.32 fold enrichment (6-mer frequency, TF over GST control)

**Q.** And the binding signal [7]?
**A.** 1.26 fold enrichment (6-mer frequency, TF over GST control)

**Q.** And the binding signal [8]?
**A.** 1.42 fold enrichment (6-mer frequency, TF over GST control)

**Q.** And the binding signal [9]?
**A.** 1.37 fold enrichment (6-mer frequency, TF over GST control)
